# PrP UTR inh: inhibition of PrP 5' UTR reporter expression; actives 0.35% (n = 340,000); cell-based PrP 5' UTR mRNA reporter, plate reader; inhibition, % (concentration not given with the values); in the data active means inhibition above about 52%; further: 0 = median of the neutral control wells
# Y pestis TopoI: blocks Yersinia pestis topoisomerase I activity. actives 0.064% (n = 360,000). Y. pestis Topo-I cleavage product accumulation, plate reader. activity, % at 10 µM; in the data active means activity above about 50%, passing the limit was not always enough; inconclusive means no clear call, values can overlap the other calls
# PfHsp40 yeast: rescue of PfHsp40-mediated yeast toxicity. S. cerevisiae expressing PfHsp40, growth rescue, ATP luminescence. growth rescue, % at 12.5 µM. actives 0.68% (n = 340,000); in the data active means growth rescue above about 28%, passing the limit was not always enough; inconclusive means no clear call, values can overlap the other calls;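 further: yeast W303a lacking pdr1 and pdr3 grown in galactose medium; growth measured after three days at 30 °C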
# ugtP null kill: compounds lethal to S. aureus RN4220 ugtP deletion mutant; growth inhibition, % (test concentration not listed); AID 1259309; actives 0.54% (n = 330,000); OD600 growth, 16 h; in the data active means growth inhibition above about 68%;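 further: plate controls were untreated wells for no effect and antibiotic for full effect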
# BJeLR viability: kills HRASV12-expressing BJeLR cells; inhibition, % (concentration not given with the values); BJeLR (HRASV12) viability, CellTiter-Glo ATP luminescence, 48 h; actives 0.17% (n = 300,000); in the data active means inhibition above about 50%; inconclusive means no clear call, values can overlap the other calls
# RN4220 kill: S. aureus RN4220 growth inhibition. OD600, 16 h. inhibition, % (concentration not given with the values). actives 0.33% (n = 330,000); in the data active means inhibition above about 85%;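 further: plate controls were untreated cells for no effect and reference antibiotic for full effect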
# * marks the source's active call; other numbers are inactive results; ? = inconclusive; nt = no result given. This is a sample that favours compounds with a hit; in the whole collection about 1.4% have one here.
SMILES,PrP UTR inh,Y pestis TopoI,PfHsp40 yeast,ugtP null kill,BJeLR viability,RN4220 kill
OCCC1CC(O)C(O)[C@@]2(CCc3ccccc3CO2)O1 (stereo partly drawn),nt,nt,nt,-1.4,nt,3.9
CCC[C@@H](CN1CCC[C@H]1CN1C(N)=NC[C@H]1CC(C)C)N1C[C@@H](Cc2ccccc2)N(CCc2ccc(Cl)c(Cl)c2)C1=N,1.2,-15.9,1.1,100.1*,nt,100.1*
COc1cc2c(cc1OC)C(=CC#N)NC(C)(C)C2,nt,nt,nt,1.0,nt,3.6
COc1ccc(OC)c(CNc2ccc(F)c(Cl)c2)c1,-14.7,-6.2,38.2*,7.0,4.2,-0.4
CCCc1nc(SCC(=O)Nc2ccc(N3CCOCC3)cc2)c2ccccc2n1,-4.4,4.5,-1.0,nt,-10.5,nt
C/C(CCc1ccc2c(c1)OCO2)=N\NC(=S)NC(C)C,-69.2,12.4,-0.5,nt,-11.4,nt
Cc1cc([N+](=O)[O-])ccc1-c1ccc(C2Nc3ccccc3C(=O)N2O)o1 (stereo not drawn),1.2,0.4,167.6*,-12.4,0.7,7.4
CC1CN(C(C)CO)C(=O)c2cc(NS(C)(=O)=O)ccc2OC1CN(C)C(=O)NC1CCCCC1 (stereo not drawn),nt,nt,nt,0.6,nt,8.4
CC(Cl)=CCn1c(N2CCCC2)nc2c1c(=O)[nH]c(=O)n2C,nt,nt,nt,-2.6,nt,8.0
CCCc1cc(NCc2ccccn2)n2nc(C)c(-c3ccccc3)c2n1,-25.5,-15.2,67.2*,-10.4,0.0,-1.4
CC(C)(C)C1C=C(C(=O)Nc2ccccc2)OC(OCCCCO)C1 (stereo not drawn),nt,nt,nt,6.3,nt,7.3
Cc1cc(=O)n(-c2ccc(O)cc2)[nH]1,-16.1,4.9,0.0,82.2*,2.5,18.2
COCC(=O)Nc1ncc(S(=O)(=O)c2ccc([N+](=O)[O-])cc2)s1,-3.7,3.2,-1.0,55.6,-5.0,61.3
CCOc1ccc(Cl)cc1C1=CC(=O)CC(c2ccc(OC)cc2)C1 (stereo not drawn),nt,nt,nt,-18.1,nt,2.1
COC1CCCN(Cc2c(C(=O)N3CCc4ccccc4C3)nc3ccc(Cl)cn23)C1 (stereo not drawn),-0.8,16.8,1.9,7.8,-2.0,4.0
CCN1CC2C3C(=O)N(C)C(=O)C3[C@](C)(C1=O)N2C(=O)c1ccc(Br)cc1 (stereo partly drawn),nt,nt,nt,1.1,nt,4.4
COc1ccc(NC=CC(=O)c2ccc(Oc3ncccn3)cc2)cc1,nt,nt,nt,0.4,nt,3.7
O=C(O)CC1c2cc(C(F)(F)F)ccc2S(=O)(=O)N1C1CCCC1 (stereo not drawn),nt,nt,nt,-4.6,nt,0.5
CCOC(=O)C1(CCOC)CCCCC1=O (stereo not drawn),nt,2.7,nt,nt,nt,nt
Clc1ccc(Cn2ncc3c(N4CCCCC4)ncnc32)cc1,-7.5,25.9,3.5,12.2,0.7,-5.9
Cc1ccc2nc(-c3ccc(O)c(O)c3)cn2c1,20.5,-3.4,-1.1,nt,-4.3,nt
CC(C)(C)OC(=O)NCc1ccc(NC(=O)c2nc[nH]c2C(=O)NCCNC(=O)c2[nH]cnc2C(=O)Nc2ccc(CNC(=O)OC(C)(C)C)cc2)cc1,-9.1,78.9*,-0.7,13.5,nt,12.7
Cc1cc(C)c(C(=O)CC(=O)c2cccnc2)c(C)c1,6.8,-7.4,285.8*,6.0,nt,11.1
CN[C@H]1CCc2cc(OC)c(OC)c(OC)c2-c2ccc(N(C)CC(OC)OC)c(=O)cc21,nt,-0.6,1.3,-0.8,52.6*,3.4
Cc1cc(C)c2nc(C)cc(N/N=C/c3ccc(O)cc3)c2c1,-14.9,-4.9,-1.3,nt,51.2*,nt
SMILES,PrP UTR inh,Y pestis TopoI,PfHsp40 yeast,ugtP null kill,BJeLR viability,RN4220 kill
O=C(OCc1ccccc1)N1CCC2CC1c1c(Cl)cccc12 (stereo not drawn),-9.8,58.6*,31.8*,9.0,nt,11.1
CC1CCN(C(=O)c2[nH]cnc2C(=O)NC(Cc2ccccc2)C(=O)OC(C)(C)C)CC1 (stereo not drawn),nt,nt,nt,2.0,nt,4.8
C=CCNC(=O)c1cn(CC)c2cc(N3CCN(C(=O)c4ccco4)CC3)c(F)cc2c1=O,-16.3,18.1,0.6,98.1*,6.5,94.1*
CCOC(=O)C1=NN(c2ccccc2)C(=O)/C1=C\c1ccc(N(C)C)cc1,-4.8,-12.6,81.3*,-3.3,-4.4,-6.1
CC[C@]12C(=O)N(C)CC(C3C(=O)N(C)C(=O)C31)N2C(=O)c1ccc(C)cc1 (stereo partly drawn),nt,nt,nt,-4.3,nt,2.5
COc1ccc(C2=Nn3c(nnc3-c3ccccc3C(F)(F)F)SC2)cc1OC1CCOC1 (stereo not drawn),15.2,18.6,1.1,-3.6,nt,-0.5
O=C1NC(Cc2ccccc2)c2nc3ccccc3c(=O)n2-c2cc3ccccc3cc21 (stereo not drawn),nt,51.0*,nt,nt,nt,nt

# Compound activity from PubChem BioAssay.
